Results published in PubChem BioAssay (NCATS).
Results filed as inconclusive are left out. Calls come from the whole dose curve; as a rule, active = well fitted curve in either direction with a large enough effect (not every such curve was filed as active); inconclusive = small, poorly fitted or top-dose-only effect, or another doubt; inactive = flat fitted curve, though single readings scatter.

molecular target: Mitogen-activated protein kinase 10 (Mus musculus) (UniProt Q61831); assay: JNK3 AlphaScreen Assay (AID 530); conditions: JNK3 lysate, c-Jun phosphorylation; series mostly up to 57.1 µM; activity change, negative = inhibition: at the top concentration;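 note: kinase came from lysate of stimulated human HepG2 cells; signal reports phosphorylation of biotinylated GST-cJun 1-79 at Ser73 with 10 µM ATP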
Summary of the method: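 qHTS titrations with 15 min compound pre-incubation before adding ATP (10 uM final). Read-out: AlphaScreen of Ser73-phosphorylated biotin-GST-cJun using HepG2 lysate JNK3 activated by IL-1β and TNFα.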
% is set by controls: 0 for no effect and ±100 for the full control effect.

Activity change, negative = inhibition, inactive:
COC(=O)[C@@]1(Cc2ccc(F)cc2)[C@H]2c3cc(C(=O)N(C)C)n(CCc4ccc(O)c(O)c4)c3C[C@H]2CN1C(=O)c1ccccc1 -11.6%
COC(=O)[C@@]1(Cc2ccccc2)[C@H]2c3cc(C(=O)N(C)C)n(CCO)c3C[C@H]2CN1C(=O)c1ccccc1 -4.49%
COC(=O)[C@@]1(Cc2ccc(OC)cc2)[C@H]2c3cc(C(=O)N(C)C)n(Cc4ccc(OC)c(OC)c4)c3C[C@H]2CN1C(=O)c1ccccc1 -21.3%
CO[C@H]1OC[C@@]2(C)[C@@H]3C4=C(CN2C(=O)OC(C)(C)C)[C@H](C)[C@H](CO)[C@H](CO)[C@H]4CC[C@H]13 -6.23%
COC(=O)[C@@]1(Cc2ccc(OC)cc2)[C@H]2c3cc(C(=O)N4CCCC4)n(CCc4ccc(O)c(OC)c4)c3C[C@H]2CN1C(=O)c1ccccc1 -19%
COC(=O)[C@@]1(Cc2ccc(OC)cc2)[C@H]2c3cc(C(=O)N(C)C)n(Cc4ccc(Cl)c(C(F)(F)F)c4)c3C[C@H]2CN1C(=O)c1ccccc1 -15.3%
COC(=O)[C@@]1(Cc2ccc(OC)cc2)[C@H]2c3cc(C(=O)N4CCCC4)n(CCF)c3C[C@H]2CN1C(=O)c1ccccc1 -25.4%
CC(=O)OCC1C2CC[C@H]3C(OCc4ccc(F)cc4C(F)(F)F)OC[C@]4(C)[C@H]3C2=C(CN4C(=O)OC(C)(C)C)[C@H](C)C1COC(C)=O (stereo not given in full) -2.06%
COC(=O)[C@@]1(Cc2ccc(OC)cc2)[C@H]2c3cc(C(=O)N(C)C)n(CCSCCO)c3C[C@H]2CN1C(=O)c1ccccc1 -11.5%
COC(=O)[C@@]1(Cc2ccc(F)cc2)[C@H]2c3cc(C(=O)N(C)C)n(Cc4nc5ccccc5[nH]4)c3C[C@H]2CN1C(=O)c1ccccc1 -21.9%
